Reference: the supplement of paper PMC8975748
Counter-ions that a name gives are not always drawn.

Test system: Saccharomyces cerevisiae BY4741 SeMeCo community
Assay: z-score of subpopulation abundance vs DMSO median, subpopulation auxotrophic for L; higher = larger share of this subpopulation than in DMSO controls
Conditions: 10 µM; 24 h; SM minimal medium; subpopulation (auxotrophy): L
Procedure: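 Fluorescent four-plasmid SeMeCo (self-establishing metabolically cooperating S. cerevisiae BY4741 community; plasmids pH-mRuby2, pL-mWasabi, pU-eCFP, pM-TagRFP657) was grown 24 h in minimal SM medium with each Selleck FDA-approved drug at 10 µM in 384-well plates. Cells were fixed and imaged by high-content confocal microscopy. For each auxotrophic subpopulation (and the prototroph), a z-score gives the deviation from the DMSO vehicle-control population median.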

| SMILES | z-score of subpopulation abundance |
| --- | --- |
| CC(C)(O)C(Cl)(Cl)Cl [Chlorobutanol] | 0.36 |
| COc1ccc2c(c1)[C@]13CCCC[C@@H]1[C@H](C2)N(C)CC3 [Dextromethorphan hydrobromide hydrate] | 0.57 |
| CC(=O)O[C@H]1C[C@@H]2CC[C@@H]3[C@H](CC[C@@]4(C)[C@H]3C[C@H]([N+]3(C)CCCCC3)[C@@H]4OC(C)=O)[C@@]2(C)C[C@@H]1[N+]1(C)CCCCC1 [Pancuronium dibromide] | -0.47 |
| N#Cc1nn(-c2c(Cl)cc(C(F)(F)F)cc2Cl)c(N)c1[S+]([O-])C(F)(F)F (stereo not given) [Fipronil] | -0.6 |
| CC(C)=CCOc1c2occc2cc2ccc(=O)oc12 [Imperatorin] | 1.37 |
| COc1cc2c(cc1OC)C1CC(=O)C(CC(C)C)CN1CC2 (stereo not given) [Tetrabenazine (Xenazine)] | 1.69 |
| COc1ccc2c3c([nH]c2c1)C(C)=NCC3 [Harmaline] | 2.48 |
| CCCN1C[C@H](CSC)C[C@@H]2c3cccc4[nH]cc(c34)C[C@H]21 [Pergolide Mesylate] | 0.12 |
| CC[N+](C)(CC)CCOC(=O)C(O)(c1ccccc1)c1ccccc1 [Methylbenactyzine Bromide] | -0.83 |
| Oc1cc(Cl)ccc1Oc1ccc(Cl)cc1Cl [Triclosan] | -0.94 |
| CCOC(=O)Nc1ccc(NCc2ccc(F)cc2)cc1N [Retigabine] | -0.58 |
| CCOC(=O)Nc1ccc(NCc2ccc(F)cc2)cc1N [Retigabine 2HCl] | -0.41 |
| C[N+]1(C)[C@@H]2C[C@@H](OC(=O)[C@H](CO)c3ccccc3)C[C@H]1[C@@H]1O[C@@H]12 [Methscopolamine] | 0.57 |
| CN(C)C(=O)Oc1ccc[n+](C)c1 [Pyridostigmine Bromide] | 0.3 |
| Nc1nc(N)nc(NC2CC2)n1 [Cyromazine] | 0.49 |
| CN[C@@H]1[C@@H](O)[C@@H](O[C@@H]2[C@@H](O)[C@H](O[C@H]3O[C@H](CN)CC[C@H]3N)[C@@H](N)C[C@H]2N)OC[C@]1(C)O.CN[C@@H]1[C@@H](O)[C@@H](O[C@@H]2[C@@H](O)[C@H](O[C@H]3O[C@H]([C@@H](C)N)CC[C@H]3N)[C@@H](N)C[C@H]2N)OC[C@]1(C)O.CN[C@@H]1[C@@H](O)[C@@H](O[C@@H]2[C@@H](O)[C@H](O[C@H]3O[C@H]([C@@H](C)NC)CC[C@H]3N)[C@@H](N)C[C@H]2N)OC[C@]1(C)O [Gentamicin Sulfate] | -0.91 |
| C[C@H]1O[C@H](O[C@H]2[C@H](O)[C@@H](O)[C@@H](O)[C@H](O)[C@@H]2O)[C@@H](N)C[C@@H]1NC(=N)C(=O)O [Kasugamycin hydrochloride] | 0.8 |
| C=CC[C@]1(O)CC[C@H]2[C@@H]3CCC4=CC(=O)CCC4=C3C=C[C@@]21C [Altrenogest] | 0.59 |
| CC(C)N(CCC(C(N)=O)(c1ccccc1)c1ccccn1)C(C)C (stereo not given) [Disopyramide] | 2.35 |
| C=CCN1C[C@H](C(=O)N(CCCN(C)C)C(=O)NCC)C[C@@H]2c3cccc4[nH]cc(c34)C[C@H]21 [Cabergoline] | 0.36 |

| SMILES | z-score of subpopulation abundance |
| --- | --- |
| C[N+](C)(C)CCCCCCCCCC[N+](C)(C)C [Decamethonium Bromide] | -0.55 |
| COc1ccc2[nH]cc(CCN)c2c1 [5-Methoxytryptamine] | 0.52 |
| O=C(O[C@H]1C[C@H]2CC[C@@H](C1)[N+]21CCCC1)C(O)(c1ccccc1)c1ccccc1 [Trospium chloride] | -0.17 |
| CN(C)[C@@H]1C(=O)C(C(N)=O)=C(O)[C@@]2(O)C(=O)C3=C(O)c4c(O)cccc4[C@@](C)(O)[C@H]3[C@H](O)[C@@H]12 [Oxytetracycline (Terramycin)] | 0.2 |
| CN(C)[C@@H]1C(=O)C(C(N)=O)=C(O)[C@@]2(O)C(=O)C3=C(O)c4c(O)ccc(Cl)c4[C@@](C)(O)[C@H]3C[C@@H]12 [Chlortetracycline HCl] | -0.76 |
| CCCCCCCCCCCCCCCC[n+]1ccccc1 [Cetylpyridinium Chloride] | -2.16 |
| CN1C(=O)COc2c(C(=O)NC3CN4CCC3CC4)cc(Cl)cc21 (stereo not given) [Azasetron HCl] | 0.07 |
| NCCc1c[nH]c2ccc(O)cc12 [Serotonin HCl] | -1.08 |
| COC(=O)C1=CCCN(C)C1 [Arecoline HBr] | 0.3 |
| CN1[C@@H]2C[C@@H](OC(=O)[C@H](CO)c3ccccc3)C[C@H]1[C@@H]1O[C@@H]12 [Scopolamine HBr] | -0.33 |
| C[C@@H]1O[C@@H](O[C@H]2C[C@@H](O)[C@]3(CO)[C@H]4[C@H](O)C[C@]5(C)[C@@H](C6=CC(=O)OC6)CC[C@]5(O)[C@@H]4CC[C@]3(O)C2)[C@H](O)[C@H](O)[C@H]1O [Ouabain] | -0.43 |
| CN[C@@H]1[C@@H](O)[C@@H](O[C@@H]2[C@@H](O)[C@H](O[C@H]3O[C@H]([C@@H](C)O)[C@@H](O)[C@H](O)[C@H]3N)[C@@H](N)C[C@H]2N)OC[C@]1(C)O [Geneticin (G418 Sulfate)] | 0.54 |
| CC(NC(C)(C)C)C(=O)c1cccc(Cl)c1 (stereo not given) [Amfebutamone (Bupropion) HCl] | 0.13 |
| CC(=O)OCC1=C(C(=O)O)N2C(=O)C(N)C2SC1 (stereo not given) [7-Aminocephalosporanic acid] | 0.13 |
| CCC1=C[C@H]2CN3CCc4c([nH]c5ccccc45)[C@](C(=O)OC)(C2)[C@H]13 [Catharanthine] | -0.77 |
| CN(C)[C@@H]1C(=O)C(C(N)=O)=C(O)[C@@]2(O)C(=O)C3=C(O)c4c(O)cccc4[C@@](C)(O)[C@H]3[C@H](O)[C@@H]12 [Oxytetracycline Dihydrate] | -0.76 |
| CN1[C@@H]2C[C@@H](OC(=O)[C@H](CO)c3ccccc3)C[C@H]1[C@@H]1O[C@@H]12 [Scopolamine HBr trihydrate] | -0.39 |
| COc1ccc(C(CN(C)C)C2(O)CCCCC2)cc1 (stereo not given) [Venlafaxine HCl] | 0.66 |
| CCN(C)C(=O)Oc1cccc([C@H](C)N(C)C)c1 [Rivastigmine] | -0.94 |
| CCN(CC)CCOC(=O)C(O)(c1ccccc1)c1ccccc1 [Benactyzine hydrochloride] | 0.45 |
